From PubChem BioAssay
Where “and” joins values, the source holds several entries; their conditions need not be identical. Equal values may be shown once.

Assay: probe aNOTCH2 binding on compound microarray – biochemical, small-molecule microarray, 635/667 nm fluorescence, primary screen (AID 1121);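 also: score merges feature fluorescence read at 667 nm with its signal to noise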
Conditions: higher = more signal

Row | Structure (SMILES) | composite z-score
1 | C=C[C@@H](C)[C@H](O)c1ccc(O)c2ccccc12 | -0.247 and -0.223
2 | CCOC(=O)C[C@H]1[C@H](OC(=O)c2ccccc2-c2ccccc2)[C@@H](NC(=O)Cc2ccc(OC)cc2)c2cc(OCCCO)ccc2N1C(=O)c1ccc2ccccc2n1 | -0.14 and 0.0777
3 | COCn1c2ccccc2c2nnc(C(C)=O)nc21 | -0.131 and -0.126
4 | C[C@@H](ON=C1[C@H]2CCn3c(=O)n(-c4ccccc4)c(=O)n3[C@H]2[C@H](O)[C@@H]2O[C@H]12)c1cn([C@H](CO)Cc2ccccc2)nn1 | -0.17
5 | COC(=O)C1=C(C)N(Cc2ccccc2)[C@]23O[C@](C(=O)OC)(C(=O)N2[C@@H]1c1ccccc1)[C@H]1C(=O)N(C)C(=O)[C@H]13 | -0.116 and -0.148
6 | C[C@@H]1CC[C@H]2C(=O)N3[C@@H](CC[C@@H](C)[C@@H]3c3ccc(-c4ccco4)cc3)C(=O)N2[C@H]1c1ccc(-c2ccco2)cc1 | 0.0079 and 0.0312
7 | CCOC(=O)NN=C1C[C@@H](O)[C@@H](O)[C@@H]2[C@@H]3C(=O)N(Cc4ccc5c(c4)OCO5)C(=O)[C@@H]3CC[C@@H]12 | -0.0349
8 | C=CCN(C(=O)C(c1cccs1)N(C(=O)/C=C\C(=O)O)c1ccc(CCO)cc1)c1ccc(OC)cc1 (centres undefined) | -0.164 and -0.19
9 | CC(CO)N1C(=O)[C@@H]2C3C(=O)OCCC=C[C@H]3OC23C=CCN(c2ccc(Cl)cc2)C(=O)[C@@H]13 (some centres undefined) | -0.0995 and 0.0031
10 | C#CCN1C(/C=C/c2ccccc2)C(=O)OC[C@H]1c1ccccc1 (some centres undefined) | -0.181 and -0.101
11 | C[C@@H]1CN2[C@@H](CC[C@@H](C)[C@@H]2c2ccc(Br)cc2)C(=O)O1 | -0.0515 and -0.221
12 | C=CCN(C(=O)C(c1cccs1)N(CCOCCO)C(=O)/C=C\C(=O)O)c1ccc(OC)cc1 (centres undefined) | -0.14 and -0.126
13 | C=CCN(CCCCC)C(=O)C(c1cccs1)N(C(=O)/C=C\C(=O)O)c1ccc(CCO)cc1 (centres undefined) | -0.183 and -0.0859
14 | C[C@@H](c1ccccc1)N1C(=O)[C@H]2[C@H]3[C@H](O)[C@H](O)CC(=O)[C@@H]3CC[C@H]2C1=O | -0.0843
15 | CO[C@H]1COC(=O)[C@H](C)NC(=O)CC=C[C@@H](C)[C@H](OC)COC(=O)CC=C[C@@H]1C | -0.161
16 | CCOC(=O)C[C@H]1[C@H](OC(=O)c2ccccc2-c2ccccc2)[C@@H](NC(=O)c2ccccc2)c2cc(OCCCO)ccc2N1C(=O)c1ccc2ccccc2n1 | -0.0073 and -0.0357
17 | C=CCN(C(=O)C1N(CCOCCO)C(=O)C2C(C(=O)O)C3C=CC21O3)C(C)(C)C (centres undefined) | -0.116 and -0.153
18 | CCCNC(=O)OC[C@H]1O[C@H](CCON=C(C)CCC(=O)OC[C@H]2O[C@H](C#Cc3ccccc3)C=C[C@@H]2Oc2ccc(C)cc2)C=C[C@@H]1Oc1ccc(OC)cc1 | -0.141
19 | CCOC(=O)c1ccc(NC(=O)O[C@H]2[C@H](OC(=O)Nc3ccccc3)[C@H](OC(=O)Nc3ccccc3)[C@@H](OC)O[C@@H]2CO)cc1 | 0.121 and -0.0858
20 | O=C1NC(=O)C2C1C=CC(C(O)c1ccc([N+](=O)[O-])cc1)N2Nc1ccc(Cl)cc1Cl (centres undefined) | 0.0454 and 0.153

Row | Structure (SMILES) | composite z-score
21 | CC(C)=NO[C@@H](C)c1cc(-c2c(C)cc(C)cc2C)no1 | -0.181
22 | CC(C)=NOCc1ccc(-c2cn([C@@H]3COC[C@H]3O)nn2)cc1 | -0.131
23 | C=CC[C@@H](O)c1ccc(O)c2ccccc12 | -0.0523 and -0.153
24 | C[C@@H]1CC[C@@H](C(=O)O)N[C@H]1c1ccc(-c2ccco2)cc1 | -0.16
25 | COC(=O)c1c2oc(c1C(=O)OC)C(=O)N[C@@H](Cc1ccccc1)Cn1cc(nn1)C1(CCCCC1)NC(=O)N[C@H](CO)CC2 | 0.0165 and -0.0761
26 | C=C[C@@H](OC)[C@H](O)c1ccc(OC)c(O)c1 | -0.0212 and -0.163
27 | C=CCN(CCCCC)C(=O)C1N(CCCCCCO)C(=O)C2C(C(=O)O)C3C=CC21O3 (centres undefined) | 0.316 and -0.193
28 | C=CCN(C(=O)C(c1cccs1)N(C(=O)/C=C\C(=O)O)C(C)(C)CO)C(C)(C)C (centres undefined) | -0.172 and -0.0728
29 | Cc1ccc(S(=O)(=O)OC[C@@H]2CN3[C@@H](CC[C@@H](C)[C@@H]3c3ccc(Br)cc3)C(=O)O2)cc1 | -0.124 and -0.0326
30 | CC(C)[Si]1(C(C)C)OCc2cc(CCCc3cc4c(c(CCc5ccccc5)n3)[Si](C(C)C)(C(C)C)OC4)nc(CCc3ccccc3)c21 | -0.125 and -0.108
31 | C=CCN(Cc1ccccc1)C(=O)C1N(c2c(Cl)cccc2CO)C(=O)C2C(C(=O)O)C3C=CC21O3 (centres undefined) | -0.168 and -0.261
32 | COc1ccc(-c2ccc3c(n2)CCCN3CC(O)CN2CCCc3nc(-c4ccc(Br)cc4)ccc32)cc1 (centres undefined) | -0.0125 and -0.0349
33 | COc1ccc(O[C@H]2C=C[C@@H](c3ccccc3)O[C@@H]2COC(=O)CCC(C)=NO[C@H](C)c2cn([C@H](CO)Cc3ccccc3)nn2)cc1 | -0.318 and -0.0611
34 | C=CCN1C(=O)[C@]2(O[C@H](CCn3cc(CCO)nn3)[C@@H]([Si](C)(C)c3ccc(OC)cc3)[C@@H]2C)c2cc(N3C(=O)c4cccc5cccc3c45)ccc21 | -0.106 and -0.162
35 | C=CCN(CCCCC)C(=O)C(c1cccs1)N(C(=O)/C=C\C(=O)O)c1c(Cl)cccc1CO (centres undefined) | -0.057 and -0.187
36 | C=C[C@@H](OC)[C@H](O)c1ccc(O)c(F)c1 | -0.266 and -0.254
37 | C[N+](C)(C)CCCCNC(=O)[C@@H]1C[C@@H]2C(=O)N[C@@H](CCCC[N+](C)(C)C)C(=O)N2[C@@H]1c1cccc(OCCO)c1 | -0.0066 and -0.0861
38 | C=CC[C@@H](O)c1ccc(OCCO)cc1 | -0.222 and -0.176
39 | CCCNC(=O)OC[C@H]1O[C@H](CCON=C(C)CCN2CCc3nc(-c4ccccc4)c(-c4ccccc4)cc3C2)C=C[C@@H]1Oc1ccc(OC)cc1 | -0.108
